The values that follow come from PubChem BioAssay.

Each structure is given as a SMILES string. The source made the active and inactive calls.

Test [1] in a line: E. coli DRC41 culture turbidity changes, primary screen, E. coli filamentation inducer project, strain DRC41, OD650, 48 h (AID 1152).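 Also: E. coli MC1000 strain DRC41 lacking acrAB efflux pump and sulA.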 To be noted: E. coli DRC41 (acrAB sulA), higher = more signal, called active from +8 up or from −8 down.
A short description of test [2]: small-molecule binders of probe aLefty1, primary screen, biochemical, small-molecule microarray, 635/667 nm fluorescence (AID 1153).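 Also: score merges spot fluorescence with signal-to-noise ratio from the scanned slide images.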 The note with it: higher = more signal.
A short description of test [3]: PSAC antagonists in infected red cells, primary screen, cell-based, P. falciparum Indochina, OD700, 1 h (AID 1154). To be noted: P. falciparum Indochina infected RBC osmotic lysis, higher = more signal, called active from +8 up or from −8 down.
The nature of test [4]: PSAC antagonists in infected red cells, primary screen, cell-based, P. falciparum Indochina, OD700, 2 h (AID 1155).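 Also: lysis reports solute entry through the parasite surface anion channel PSAC; channel blockers reduce lysis of infected cells.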 To be noted: P. falciparum Indochina infected erythrocytes, osmotic lysis OD700; higher = more signal, called active from +8 up or from −8 down.
A short description of test [5]: osmotic lysis modulators in infected erythrocytes, primary screen, PSAC antagonist project, cell-based, P. falciparum Indochina, OD700, 3 h (AID 1156). To be noted: higher = more signal, called active from +8 up or from −8 down.
Test [6] can be described thus: PSAC antagonists in infected red cells, primary screen, cell-based, P. falciparum Indochina, OD700, 18 h (AID 1157). To be noted: P. falciparum Indochina infected erythrocytes, osmotic lysis OD700, 18 h; higher = more signal, called active from +8 up or from −8 down.
Test [7] can be described thus: modulators of S6 phosphorylation in cells, primary screen, cell-based, A549, cytoblot, luminescence, serum-stimulated (AID 1158).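 Also: serum-stimulated A549 lung adenocarcinoma cells; signal is phosphorylated S6 detected by cytoblot immunostaining with HRP secondary.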 To be noted: A549 phospho-S6 cytoblot, 5 h, higher = more signal.
The target of test [8] is NADPH oxidase 2 (Homo sapiens) (UniProt P04839). The test is described as follows: NOX2-dependent H2O2 signal modulators, primary screen, NOX inhibitor project, cell-based, HEK293-NOX2, PMA-stimulated, Amplex Red fluorescence (AID 1159). Also: test concentration not given here. To be noted: 45 min, higher = more signal, called active from +8 up or from −8 down.
Sequence of NADPH oxidase 2 (Homo sapiens) (P04839 whole entry, looked up): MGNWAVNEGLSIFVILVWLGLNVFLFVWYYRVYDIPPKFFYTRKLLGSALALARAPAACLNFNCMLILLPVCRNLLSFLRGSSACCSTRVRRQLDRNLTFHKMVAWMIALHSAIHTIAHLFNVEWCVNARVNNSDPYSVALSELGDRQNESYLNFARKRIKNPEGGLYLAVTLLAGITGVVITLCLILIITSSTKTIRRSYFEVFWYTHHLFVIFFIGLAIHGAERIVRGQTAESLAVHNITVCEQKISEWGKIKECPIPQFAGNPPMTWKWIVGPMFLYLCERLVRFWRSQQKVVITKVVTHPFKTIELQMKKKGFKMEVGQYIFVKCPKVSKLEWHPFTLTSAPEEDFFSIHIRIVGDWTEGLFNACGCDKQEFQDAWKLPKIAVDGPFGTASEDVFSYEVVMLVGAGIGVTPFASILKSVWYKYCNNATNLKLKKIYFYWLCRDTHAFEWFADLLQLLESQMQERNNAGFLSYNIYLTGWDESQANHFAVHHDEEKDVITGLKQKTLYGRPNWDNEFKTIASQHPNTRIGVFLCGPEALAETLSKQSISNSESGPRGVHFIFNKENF
Test [9] has as its target NADPH oxidase 4 (Homo sapiens) (UniProt Q9NPH5). The test is described as follows: NOX4-dependent H2O2 signal modulators, primary screen, NOX inhibitor project, cell-based, HEK293-NOX4, tetracycline-induced, Amplex Red fluorescence (AID 1160). To be noted: 45 min, higher = more signal, called active from +8 up or from −8 down.
Test [10] deals with NADPH oxidase 5 (Homo sapiens) (UniProt Q96PH1). As to the kind of experiment: NOX5-dependent H2O2 signal modulators, primary screen, NOX inhibitor project, cell-based, HEK293-NOX5, Amplex Red fluorescence (AID 1161). To be noted: HEK293-NOX5, ionomycin, 45 min, higher = more signal.
Sequence of NADPH oxidase 5 (Homo sapiens) (Q96PH1 whole entry, looked up): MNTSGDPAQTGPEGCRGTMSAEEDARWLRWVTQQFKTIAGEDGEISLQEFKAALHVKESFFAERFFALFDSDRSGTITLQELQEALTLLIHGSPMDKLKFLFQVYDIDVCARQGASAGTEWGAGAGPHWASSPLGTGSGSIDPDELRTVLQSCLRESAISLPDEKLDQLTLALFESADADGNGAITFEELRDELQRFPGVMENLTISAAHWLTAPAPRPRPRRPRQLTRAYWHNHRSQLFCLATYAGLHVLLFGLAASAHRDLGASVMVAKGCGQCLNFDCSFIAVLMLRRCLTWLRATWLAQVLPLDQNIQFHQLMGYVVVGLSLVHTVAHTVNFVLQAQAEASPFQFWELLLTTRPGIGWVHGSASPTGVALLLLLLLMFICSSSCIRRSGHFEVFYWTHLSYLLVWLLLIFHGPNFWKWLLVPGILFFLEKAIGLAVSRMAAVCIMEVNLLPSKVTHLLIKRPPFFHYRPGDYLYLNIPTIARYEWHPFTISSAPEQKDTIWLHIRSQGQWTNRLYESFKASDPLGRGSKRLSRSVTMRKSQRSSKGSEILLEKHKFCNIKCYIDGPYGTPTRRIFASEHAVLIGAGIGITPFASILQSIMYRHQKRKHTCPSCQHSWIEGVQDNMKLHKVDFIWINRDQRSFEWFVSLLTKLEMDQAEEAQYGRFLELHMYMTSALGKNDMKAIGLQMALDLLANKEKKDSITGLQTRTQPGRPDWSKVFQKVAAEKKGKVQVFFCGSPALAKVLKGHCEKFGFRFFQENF

Sequence of NADPH oxidase 4 (Homo sapiens) (Q9NPH5 whole entry, looked up): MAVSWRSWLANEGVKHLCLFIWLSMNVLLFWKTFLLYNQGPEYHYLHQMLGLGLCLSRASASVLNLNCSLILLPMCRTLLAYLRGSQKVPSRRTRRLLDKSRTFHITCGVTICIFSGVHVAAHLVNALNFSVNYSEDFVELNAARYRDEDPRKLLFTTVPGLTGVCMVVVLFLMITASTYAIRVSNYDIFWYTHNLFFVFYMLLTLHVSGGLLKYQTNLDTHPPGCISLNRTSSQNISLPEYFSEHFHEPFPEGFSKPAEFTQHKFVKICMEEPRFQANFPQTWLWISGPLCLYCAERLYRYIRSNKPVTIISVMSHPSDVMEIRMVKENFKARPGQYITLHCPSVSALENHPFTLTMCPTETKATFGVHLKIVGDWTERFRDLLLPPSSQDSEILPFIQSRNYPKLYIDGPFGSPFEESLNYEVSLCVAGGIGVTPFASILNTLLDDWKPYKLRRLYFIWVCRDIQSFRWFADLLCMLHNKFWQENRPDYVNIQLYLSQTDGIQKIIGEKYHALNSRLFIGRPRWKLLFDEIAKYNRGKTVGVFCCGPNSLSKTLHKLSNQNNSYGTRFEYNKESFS

As to `[N-]=[N+]=NCc1ccccc1C[C@@]1(C(=O)NCCN2CCOCC2)N=C(c2ccc(OCCCO)cc2)O[C@@H]1c1ccccc1CN=[N+]=[N-]`, the z-score in [1] was 0.648 (inactive); in test [3], 26.4 (active); in test [4] it was 13.7 (active); in test [5], 1.2 (inactive); in [6], 2.26 (inactive); in [7], -0.213. Besides, the z-score in [8] is 0.528 (inactive); in test [9], 0.116 (inactive); in test [10], 2.24. The compound also gave a composite z-score in test [2] of 0.565.

With `COCCOC(=O)N1C(=O)[C@@]2(c3cc(C#Cc4ccc(OC)cc4)ccc31)[C@H](c1ccc(OCCO)cc1)N1[C@H](c3ccccc3)[C@H](c3ccccc3)OC(=O)[C@H]1[C@@H]2C(N)=O`, the z-score in [1] is 0.629 (inactive); in test [3] it was 5.54 (inactive); in test [4] it was 2.19 (inactive); in test [5], 0.528 (inactive); in test [6], 0.924 (inactive); in [7], -0.141. For the same compound, the z-score was 1.49 (inactive) in test [8], 1.03 (inactive) in [9] and 1.85 in [10]. Moreover, in test [2], the composite z-score was 0.291.

Regarding `COc1ccc(C#Cc2ccc3c(c2)[C@]2(C(=O)N3)[C@H](C(=O)O)[C@H]3C(=O)O[C@H](c4ccccc4)[C@H](c4ccccc4)N3[C@@H]2c2ccc(OCCO)cc2)cc1`, the z-score in [1] is 0.962 (inactive); in [3], 3.33 (inactive); in [4] it was -0.266 (inactive); in test [5] it was -8.91 (active); in test [6], -0.097 (inactive); in [7], -0.0207. Further, the z-score in test [8] is 1.67 (inactive); in test [9], -0.925 (inactive); in [10], 1.12. In [2], this compound registered a composite z-score of 0.33.

As to `CN1C(=O)C2C=CC(C(O)COCc3ccccc3)N(Nc3ccccc3)C2C1=O` (stereo not given), the z-score in test [1] is -0.75 (inactive); in test [3], 0.625 (inactive); in test [4], 0.167 (inactive); in [5], -0.225 (inactive); in test [6], 0.63 (inactive); in [7], -1.01. The z-score in test [8] was -2.32 (inactive); in test [9], -4.03 (inactive); in test [10], -2.63. This compound yielded a composite z-score in test [2] of 0.167.

On to `COc1ccc([Si](C)(C)[C@H]2[C@H](CCn3cc(CCO)nn3)O[C@@]3(C(=O)N(Cc4cccc(N5C(=O)c6cccc7cccc5c67)c4)c4ccccc43)[C@@H]2C)cc1`, for which the z-score in test [1] was 0.652 (inactive); in test [3] it was 5.3 (inactive); in test [4], 2.43 (inactive); in test [5], 1.32 (inactive); in test [6], 1.36 (inactive); in test [7] it was 0.615. The z-score in test [8] was 0.782 (inactive); in test [9], 1.74 (inactive); in test [10], 2.97. Moreover, the composite z-score in test [2] was 0.466.

In the case of `CCCNC(=O)[C@@H]1c2ccccc2C(=O)N(CC23CC4CC(CC(C4)C2)C3)[C@H]1c1ccc(CO)cc1`, the z-score in [1] was -0.59 (inactive); in [3], 2.45 (inactive); in test [4], 0.79 (inactive); in test [5] it was 1.88 (inactive); in [6], 0.276 (inactive); in [7], 0.171. Further, the z-score in test [8] is 0.717 (inactive); in [9], -1.2 (inactive); in [10], -2.76. In test [2], this compound gave a composite z-score of 0.376.

Take `Cc1ccccc1C(O)C1C=CC2C(=O)N(C)C(=O)C2N1Nc1ccc([N+](=O)[O-])cc1[N+](=O)[O-]` (stereo not given): the z-score in test [1] is -1.68 (inactive); in test [3] it was 4.34 (inactive); in test [4], 1.7 (inactive); in test [5], 1.06 (inactive); in [6], 0.95 (inactive); in [7], -1.32. Besides, the z-score was -0.824 (inactive) in test [8], -1.23 (inactive) in [9] and 0.487 in test [10]. For the same compound, the composite z-score in [2] came out at 0.591.

As for `CN(C)CCCCNC(=O)[C@H]1C[C@H]2C(=O)N[C@@H](CCCC[N+](C)(C)C)C(=O)N2[C@H]1c1cccc(OCCO)c1`, the z-score in test [1] is 0.125 (inactive); in test [3], 3.16 (inactive); in [4], 0.77 (inactive); in test [5], 0.675 (inactive); in [6], 0.178 (inactive); in test [7], -0.294. The z-score is 2.19 (inactive) in test [8], 1.58 (inactive) in test [9] and 1.26 in [10]. This compound also came in with a composite z-score in test [2] of 0.145.

As for `COc1ccc(C(=O)Nc2ccc(CN3C(=O)[C@]4(O[C@H](CCn5cc([C@H](O)c6ccccc6)nn5)[C@@H]([Si](C)(C)c5ccc(OC)cc5)[C@@H]4C)c4ccccc43)cc2)cc1`, the z-score was -0.372 (inactive) in test [1]; 3.29 (inactive) in test [3]; 1.02 (inactive) in test [4]; 0.741 (inactive) in test [5]; 1.26 (inactive) in test [6]; 0.319 in [7]. The z-score in test [8] is 0.753 (inactive); in [9], 0.206 (inactive); in test [10], 2.27. Further, the composite z-score in test [2] was 0.193.

As to `CC(C)[Si](C#C[Si](C(C)C)(C(C)C)C(C)C)(O[C@H](C)c1cn(Cc2cccc(Cl)c2)nn1)C(C)C`, the z-score in test [1] was 2.58 (inactive); in [3], 1.23 (inactive); in test [4], 0.881 (inactive); in [5], -0.125 (inactive); in [6], 0.702 (inactive); in test [7], 0.712. For the same compound, the z-score in test [8] was 0.501 (inactive); in test [9], 0.312 (inactive); in test [10], -0.162. The compound further registered a composite z-score in test [2] of -0.195.

In the case of `COC(=O)[C@@]1(Cc2ccccc2)[C@H]2c3cc(C(=O)N4CCCC4)n(Cc4ccccc4)c3C[C@H]2CN1C(=O)c1ccccc1`, the z-score is -1.83 (inactive) in [1]; 3.6 (inactive) in [3]; 0.945 (inactive) in [4]; 0.365 (inactive) in [5]; 1.03 (inactive) in [6]; -0.276 in [7]. Further, the values for the z-score in test [8], in test [9] and in [10] were -0.218 (inactive), -0.0718 (inactive) and -1.23, respectively. The compound further had a composite z-score in [2] of 0.128.
